Experimental findings from the OligoGym collection are described below.
Further: reference of the scale not given here.

One experiment concerns the target ENO2. The experiment can be described thus: pooled miR-30 sensor sort-seq; sequence = guide strand. Conditions: shRNA.
TTTGTCTCCATCCCTCAGCTCC displayed a sensor-assay potency score (higher = more potent) of -0.755.

In turn, TACATTGGCTGTGAACTTGGAC displayed a sensor-assay potency score (higher = more potent) of 0.428.

For TTGAGCAGCAGACAGTTGCAGG, the sensor-assay potency score (higher = more potent) is -0.936.

In turn, TATGGTAGACCTCTGCACCTAG had a sensor-assay potency score (higher = more potent) of 0.499.

As for TATTTGTCCTTGATGACTCCCT, the sensor-assay potency score (higher = more potent) was found to be 0.308.

For ATTGGTGGCATCCTTGCCGTAT, the sensor-assay potency score (higher = more potent) is -0.654.

With TTGTCCTTGATGACTCCCTTGA, the sensor-assay potency score (higher = more potent) was -0.328.

In the case of TAGACCTCTGCACCTAGTCGCA, the sensor-assay potency score (higher = more potent) is -1.03.

Turning to TTGGATTTGTTCTCAGTCCCAT, the sensor-assay potency score (higher = more potent) was 0.271.

TTTTGGGTTGGTCACTGTCAGG came in with a sensor-assay potency score (higher = more potent) of -1.77.

TTGGCTGTGAACTTGGACCAGG returned a sensor-assay potency score (higher = more potent) of -0.413.

As to TAGTCCCTGACAAAGTCCTGGT, the sensor-assay potency score (higher = more potent) was -0.652.

Sequence TTCAGTGACCGAGCCGATCTGG came in with a sensor-assay potency score (higher = more potent) of -0.433.

TTGAGTGTATGGTAGACCTCTG: the sensor-assay potency score (higher = more potent) is -0.0986.

Sequence TTTCTCTTGCTCCACCACAGAG yielded a sensor-assay potency score (higher = more potent) of -1.22.

Turning to TTTGCCTAAGTAACGCTGTTTG, the sensor-assay potency score (higher = more potent) was -1.32.

As to TTCCTCAATTCTCATGAGCTGG, the sensor-assay potency score (higher = more potent) is -0.892.

TGATGTATCGGGAAGGATCAGT had a sensor-assay potency score (higher = more potent) of -0.0535.

TTCTCTTGCTCCACCACAGAGA returned a sensor-assay potency score (higher = more potent) of -1.02.

The sequence TTGATGACTCCCTTGAGTGTAT returned a sensor-assay potency score (higher = more potent) of -0.705.

Sequence TAGAGATCCACCTCCACTGTGG displayed a sensor-assay potency score (higher = more potent) of 0.0832.

Take TTGGATGGCTTCAGTGACCGAG: the sensor-assay potency score (higher = more potent) turned out to be 0.159.

TCTAACACCTCAGCACACCAAC registered a sensor-assay potency score (higher = more potent) of -0.842.

In the case of TATAGAGATCCACCTCCACTGT, the sensor-assay potency score (higher = more potent) is -0.931.

For another experiment, the target named is ENPP7. Described as above. Conditions: shRNA.
In the case of TAGTCCAGGAGCTCAAACTCGA, the sensor-assay potency score (higher = more potent) is -0.814.

For the sequence TTCTTGTAGACGTGGAGCTTGG, the sensor-assay potency score (higher = more potent) was -0.97.

TTGTCCACGGTCGTCATGCCGT returned a sensor-assay potency score (higher = more potent) of -1.22.

In the case of TTGTAGTTGTGTGCGATGCCTT, the sensor-assay potency score (higher = more potent) was -0.915.

For the sequence TACATGTTGTGAACCACCCCGT, the sensor-assay potency score (higher = more potent) was -0.259.

In turn, TTCATGTCCATGTCCTTGTTGT displayed a sensor-assay potency score (higher = more potent) of -0.0468.

TTGTAGACGTGGAGCTTGGGGT displayed a sensor-assay potency score (higher = more potent) of -0.738.

Regarding TCGCTCTCCACTCCGTCTCATT, the sensor-assay potency score (higher = more potent) is -1.59.

In turn, TTGCGCGCGATGCTCTCCCGGA had a sensor-assay potency score (higher = more potent) of -1.29.

Consider TAGGGCAGCTTCACCTTGCTGG, for which the sensor-assay potency score (higher = more potent) is -0.078.

In turn, TTTAGGGAGCAGCATCCCGTTT gave a sensor-assay potency score (higher = more potent) of -1.36.

Sequence TTGAACTGGACGTTAATTCTCC displayed a sensor-assay potency score (higher = more potent) of -0.264.

The target of a further experiment is ENTHD1. The description is as above. Conditions: shRNA.
The sequence TTTAACTCCTAACACTAGCATC returned a sensor-assay potency score (higher = more potent) of -1.32.

Regarding TAGTTTGAAAGATACTTGCTAA, the sensor-assay potency score (higher = more potent) was -0.328.

As to TTTTATTATGTAACCTTCCAAA, the sensor-assay potency score (higher = more potent) is -1.23.
